Inconclusive results are not listed. Entries that show only a call come without a potency. A number with no mark means an inactive call. Activity calls are given as the source filed them. Calls come from the whole dose curve.

Chain of Thyrotropin receptor (Homo sapiens) (P16473 whole entry, looked up): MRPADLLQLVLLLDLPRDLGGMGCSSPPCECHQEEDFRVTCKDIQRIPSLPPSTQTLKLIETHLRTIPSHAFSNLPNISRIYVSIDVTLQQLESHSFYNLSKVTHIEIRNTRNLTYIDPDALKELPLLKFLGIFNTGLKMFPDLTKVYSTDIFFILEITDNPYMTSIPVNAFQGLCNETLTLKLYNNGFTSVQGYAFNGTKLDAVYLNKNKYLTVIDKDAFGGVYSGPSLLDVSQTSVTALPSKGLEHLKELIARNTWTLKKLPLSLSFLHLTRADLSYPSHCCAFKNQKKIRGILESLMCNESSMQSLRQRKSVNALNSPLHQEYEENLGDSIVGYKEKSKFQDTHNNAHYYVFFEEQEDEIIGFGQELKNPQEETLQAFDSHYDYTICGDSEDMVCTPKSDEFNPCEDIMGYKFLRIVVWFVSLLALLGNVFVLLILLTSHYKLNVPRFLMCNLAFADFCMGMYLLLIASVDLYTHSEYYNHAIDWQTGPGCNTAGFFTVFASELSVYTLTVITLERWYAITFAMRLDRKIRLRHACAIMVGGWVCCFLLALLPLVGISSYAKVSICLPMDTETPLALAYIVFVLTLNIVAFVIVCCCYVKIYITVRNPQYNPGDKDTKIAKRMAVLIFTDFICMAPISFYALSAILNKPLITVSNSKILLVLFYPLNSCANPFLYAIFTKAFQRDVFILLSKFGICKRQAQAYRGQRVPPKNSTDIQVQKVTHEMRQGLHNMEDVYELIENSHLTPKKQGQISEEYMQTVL

This test concerns the target Thyrotropin receptor (Homo sapiens) (UniProt P16473). Kind of test: qHTS assay to identify small molecule agonists of the thyroid stimulating hormone receptor (TSHR) signaling pathway (AID 1224843). Note: nearly all actives have a fitted effect of over 45% in size. Conditions: TSHR-HEK293 cells, cAMP HTRF, agonist mode, 30 min; series mostly up to 92.4 µM. The text has this:
National Center for Advancing Translational Sciences [NCATS]
NIH Chemical Genomics Center [NCGC]
U.S. Environmental Protection Agency [EPA]
National Institutes of Environmental Health Sciences [NIEHS]
National Toxicology Program [NTP]
U.S. Food and Drug Administration [FDA]
TSHR is the receptor for thyrotropin (thyroid stimulating hormone or TSH), a member of the glycoprotein hormone family. TSH is released by the anterior pituitary gland and is the main regulator of thyroid gland growth and development. Upon binding circulating thyrotropin, a G-protein signal cascade activates adenylyl cyclase and […] cAMP concentration is increased. cAMP is a key second messenger involved extensively in cellular signal transduction pathways associated with the majority of G-protein coupled receptors (GPCRs). The activation of these GPCRs by neurotransmitters, lipids, nucleotides, peptides and hormones results in the activation or the inhibition of plasma membrane-bound adenylate cyclase through heterotrimeric G-proteins. A cell-based TSHR assay was used to screen the Tox21 10K library for compounds that can modulate TSHR in agonist mode.
Tox21 Assay Protocol Summary:
TSHR-Hek293 cells were dispensed at 800 cells/4uL/well in 1536-well white plates using a Multidrop dispenser. […] The plates were incubated at room temperature for 30 min. 2.5 ul/well of cAMP-d2 and 2.5ul/well of anti-cAMP-cryptate was added respectively into the assay plates using a Flying Reagent Dispenser. After 1 hr incubation at room temperature, the fluorescence intensity in the plates was measured using an Envision plate reader. Each test compound was measured at 15 concentrations and in triplicates.
For orientation: In qHTS, concentration-response curves come from the screen itself.
On to `c1ccc2nccnc2c1`, for which the Potency entry is “inactive”.

For the molecule `CC(=O)/C=C/C1C(C)=CCC(C)C1(C)C` (stereo not given), the Potency entry was “inactive”.

Turning to `Oc1ccccc1-c1nnco1`, the Potency entry was “inactive”.

For `CC(=O)N[C@@H](CCC(=O)O)C(=O)O`, the Potency result is “inactive”.

Consider `CCCCCCCCSCC`, for which the Potency entry is “inactive”.

On to `O=C(O)CCSSCCC(=O)O`, for which the Potency entry was “inactive”.

On to `CC(CN)CC(C)(C)CCN` (stereo not given), for which the Potency result was “inactive”.

For the molecule `CCNC(=O)C1CC(C)CCC1C(C)C` (stereo not given), the Potency entry was “inactive”.

As to `COP(=O)(OC)OC(c1ccc(Cl)cc1)P(=O)(OC)OC` (stereo not given), the Potency result is “inactive”.

Regarding `Cc1ccc(S(=O)(=O)O)c(C)c1`, the Potency entry is “inactive”.

Regarding `CCCC/C=C/C=C\C=O`, the Potency entry was “inactive”.

Take `Nc1cccc(O)c1`: the Potency result is “inactive”.

Take `CC1(CO)CN(c2ccccc2)NC1=O` (stereo not given): the Potency entry was “inactive”.

For `Nc1ccc([N+](=O)[O-])c(N)c1`, the Potency entry was “inactive”.

In the case of `COc1nccnc1NS(=O)(=O)c1ccc(N)cc1`, the Potency result is “inactive”.

Regarding `COCCOCCOCCOCCO`, the Potency result was “inactive”.

`CCCCCCCCCCl`: the Potency result is “inactive”.

As for `N[C@@H](CCC(=O)Nc1ccc([N+](=O)[O-])cc1)C(=O)O`, the Potency result is “inactive”.

As for `N[C@@H](CCC(=O)N[C@@H](CS)C(=O)NCC(=O)O)C(=O)O`, the activation was 2.71% [at 19 µM].

Take `COCCc1ccc(OCC2CO2)cc1` (stereo not given): the Potency result is “inactive”.

Turning to `CC(CO)c1ccccc1` (stereo not given), the Potency result was “inactive”.

For `CC1COc2ccccc2N1` (stereo not given), the Potency entry was “inactive”.

Consider `COc1cc(C(=S)N2CCOCC2)cc(OC)c1OC`, for which the Potency result was “inactive”.

Turning to `CCCN1C[C@H](CSC)C[C@@H]2c3cccc4[nH]cc(c34)C[C@H]21`, the Potency result is “inactive”.

In the case of `CCCC(=O)C(C)=O`, the Potency entry is “inactive”.

As to `O=C(OCc1ccccc1)C(=O)OCc1ccccc1`, the Potency result is “inactive”.

With `CCCCNC1CC(C)(C)NC(C)(C)C1`, the Potency entry was “inactive”.

In the case of `COc1ccc2c(c1)C(=O)N(CCc1ccc(S(=O)(=O)NC(=O)NC3CCCCC3)cc1)C(=O)C2(C)C`, the Potency entry is “inactive”.

For the molecule `CC(=O)NCc1c(I)c(NC(C)=O)c(I)c(C(=O)O)c1I`, the Potency entry was “inactive”.

Take `O=C(NCCN1CCOCC1)c1ccc(Cl)cc1`: the Potency entry was “inactive”.

Turning to `O=C1c2cccc3c2[C@H](CCC3)CN1[C@@H]1CN2CCC1CC2`, the Potency entry was “inactive”.

Take `CC(C)(C)c1n[nH]c(=S)n(N)c1=O`: the Potency entry was “inactive”.

As to `C=C(C)C(=O)OCCOP(=O)(O)OCCOC(=O)C(=C)C`, the Potency entry was “inactive”.

As for `CC(C)(C)c1cc(CCC(=O)NN)cc(C(C)(C)C)c1O`, the Potency entry is “inactive”.

Turning to `COc1ccc(Br)c(C)c1`, the Potency entry was “inactive”.

As for `CNC(=O)[C@H]1O[C@@H](n2cnc3c(NCc4cc(Cl)ccc4OCc4cc(C)no4)ncnc32)[C@H](O)[C@@H]1N`, the Potency entry was “inactive”.

With `CO[C@@H]1[C@@H](OC(N)=O)[C@@H](O)[C@H](Oc2ccc3c(O)c(NC(=O)c4ccc(O)c(CC=C(C)C)c4)c(=O)oc3c2C)OC1(C)C`, the Potency entry is “inactive”.

In the case of `Cc1ccc2ccc(Cl)cc2n1`, the Potency result is “inactive”.

In the case of `CC(C)CC(=O)O`, the Potency result was “inactive”.

In the case of `COc1ccc(C2CNC(=O)C2)cc1OC1CCCC1` (stereo not given), the Potency entry is “inactive”.

For the origin of these results see PubChem BioAssay (Tox21).
